This passage reports INHIBITION results from ChEMBL document CHEMBL4513216, “Probing the Open Global Health Chemical Diversity Library for Multistage-Active Starting Points for Next-Generation Antimalarials” (ACS Infect Dis, 2020).

Screen size: about 69,000 compounds; about 8,600 (12%) showed an effect of 50% or more. The full list was thinned out, with strong results kept by preference.

For this experiment, the system named is Plasmodium berghei. Description: Screen against P. berghei liver stage (PbLuc), transformed with Luciferase, at 10uM. The following applies: tested at 10 uM. Type of experiment: functional, HepG2.
For the compound `Cc1nc(CN(C)C(=O)C2CC(=O)N(c3cccc(O)c3)C2)cs1` (stereo unspecified), the INHIBITION was 7.6%.

Take `O=C(c1ccccn1)N1CCc2c(nc(N3CCCC3)[nH]c2=O)C1`: the INHIBITION was found to be 50%. Next, `O=C(CCc1ccsc1)NCC1CCN(c2ccccc2)C1` (stereo unspecified): 2.74%. With `Cn1c2ccccc2c2ncn(CCN3CCOCC3)c(=O)c21`, the INHIBITION is listed as 63.6%. In the case of `O=C(CO[C@@H]1CC[C@H]2[C@H]1OCCN2Cc1ccccn1)N1CCCC1`, the INHIBITION was 54.1%. Take `CN(C)CCO[C@H]1CN(C(=O)c2cscn2)[C@@H]2COC[C@H]12`: the INHIBITION is -16.1%.

Consider `CCn1c(Cn2cncn2)nnc1C1CCN(C2CCNCC2)CC1`, for which the INHIBITION came to -3.51%. In the case of `CCc1nc(C2CCCN2C(=O)CCc2cscn2)no1` (stereo unspecified), the INHIBITION was 18.2%.

Take `c1cnn(Cc2nnc3n2CCCN(CC2CCOCC2)C3)c1`: the INHIBITION is given as 27.9%. With `Cc1ccc(=O)n(CC2(O)CCN(Cc3cnc(N(C)C)nc3)CC2)n1`, the INHIBITION is on record as 14.7%. Consider `COc1nc2c(cc1C(=O)NC(C)Cc1cnccn1)CCC2` (stereo unspecified), for which the INHIBITION was -40.5%. In the case of `O=C(CCCn1cccn1)N1C[C@@H](O)[C@H](Oc2cccc(F)c2)C1`, the INHIBITION is listed as 32.8%. Next, `Cn1cc(CN2CCc3ccc(=O)n(Cc4ccncc4)c3CC2)cn1`: 20.6%; `CC(Cn1ccnc1)NC(=O)N1CCN(Cc2ccco2)CC1` (stereo unspecified): -13.65%. Consider `COCC(NC1CSCCSC1)c1ccnn1C` (stereo unspecified), for which the INHIBITION was 31.2%.

As to `CN(Cc1ccncc1)C1COC2(CCN(c3ncc(F)cn3)CC2)C1` (stereo unspecified), the INHIBITION was determined as 37.8%. Next, `O=c1c(NCCc2ccc(O)cc2)c(NCc2ccccn2)c1=O`: 23.7%; `O=C(NCc1ccccc1Cn1cncn1)C1CCCCC1`: 30.6%; `CN1CCc2c(sc3c2C(=O)NC(C=Cc2ccccc2)N3)C1` (stereo unspecified): -45.3%.

For the compound `Cc1ccc(CN2CCCC(c3cncc(C)n3)C2)cn1` (stereo unspecified), the INHIBITION was -6.3%. Next, `O=C([C@@H]1CSCN1)N1CCC2(CC1)CNCc1ccccc12`: 27.5%; `CCC(NC(=O)NCc1cccc(N(C)C)n1)c1nccs1` (stereo unspecified): 67.4%; `Nc1nnnn1NCc1cccc(Cl)c1Cl`: 61.5%. For `CN(C)C(=O)[C@@]12CCO[C@@H]1CCN(Cc1ccc3c(c1)OCO3)C2`, the INHIBITION is given as 76.2%. On to `COc1ccccc1Cc1nnc(SCCS(C)(=O)=O)o1`, for which the INHIBITION is reported as 53.8%. Next, `Cc1cnn(C2CCCN(C(=O)c3ccc(C(N)=O)cn3)C2)c1` (stereo unspecified): 44.3%; `CCOC(C)c1nc(CNc2cccc(Cl)c2OC)cs1` (stereo unspecified): -3.08%. Take `Cc1ccc([C@]2(O)CC[C@H]3CN(Cc4cccc(F)c4F)C[C@H]32)nc1`: the INHIBITION is recorded as 15.9%.

Take `Cc1cc(C(=O)N2CCCCC2c2nc3cc(F)ccc3[nH]2)nn1C` (stereo unspecified): the INHIBITION was 10.7%.

For `CCCOCC(=O)NS(=O)(=O)c1ccc2c(c1)OCCO2`, the INHIBITION is 18.2%.

Regarding `COc1ncccc1NC(=O)N(Cc1ccc(C)o1)C1CC1`, the INHIBITION was 58.2%.

Consider `CC(C)N(Cc1ccccn1)C(=O)CN(C)C(=O)c1cccs1`, for which the INHIBITION is on record as 12.3%. In the case of `COc1cccc(CN(C)C(=O)NCc2c(C)cc(C)[nH]c2=O)c1` it was 22.3%. As to `CS(=O)(=O)NCCCN1CCCC1c1ccsc1` (stereo unspecified), the INHIBITION came out at -5.25%. For the compound `COc1ccccc1N1CCC(CNCc2cccc(OC)c2OC)C1` (stereo unspecified), the INHIBITION came out at 59.4%. Next, `CC(C)c1nn(C)c(N(C)C)c1CNC1CCN(C2CC2)CC1`: 12.8%. Next, `CN1CCN(CC(C)(C)C)CC1CCO` (stereo unspecified): -1.26%. Next, `CCn1nc(C)c2nnn(CC(=O)Nc3ccc(C)cc3)c(=O)c21`: 29.2%; `CC(C)NC(=O)CN1CCCNCC1`: 3.77%; `O=C(c1ncncc1Cl)N1CCC2(CCCC2)CC1`: 43.1%. As for `c1csc(CN2C[C@H]3CCC[C@@]3(COCC3CCOCC3)C2)n1`, the INHIBITION is given as 49.7%.

On to `NC(=O)c1ccc(OCC(=O)NS(=O)(=O)c2ccc3c(c2)CCC3)cc1`, for which the INHIBITION amounted to 15.533%. `c1cncc(-c2noc(CNCC3CCCN3c3cccnn3)n2)c1` (stereo unspecified): the INHIBITION was determined as -7.81%.

Take `COc1ncccc1C(=O)N1CCc2c(ncnc2N2CCOCC2)C1`: the INHIBITION came to -102%. In the case of `CC(C)N1CCC(c2n[nH]cc2S(C)(=O)=O)CC1` it was -8.58%; in that of `O=C(OCC1CCCN(C(=O)c2ccccc2)C1)c1cscn1` (stereo unspecified), 10.6%; in that of `CCN(CCNS(=O)(=O)C1CCOCC1)C(=O)OC(C)(C)C`, -21.2%. Next, `CN(C)[C@@H]1CN(C(=O)c2ccc(C#N)cc2)[C@@H]2CCCO[C@H]12`: -73.3%. Turning to `COc1ccc(CNC(=O)c2nn(C)c3c2CS(=O)(=O)CC3)cc1`, the INHIBITION is 40%.

Regarding `Cc1cccc(SC2CCN(Cc3nc(CC4CC4)no3)CC2)c1`, the INHIBITION was 11.9%. Consider `CCOc1cc(C)nc(N2CCN(C(=O)c3cc(C)on3)CC2)n1`, for which the INHIBITION turned out to be 19.4%. Next, `CC(C)CCN1C2(CCN(c3ncccn3)C2)c2ccccc2S1(=O)=O` (stereo unspecified): 13.5%. As to `Fc1ccc(C2(CNC3=NCCN3)CCCC2)cc1`, the INHIBITION amounted to 27.6%. As for `Cc1nc(CN2CCCC2Cn2cncn2)no1` (stereo unspecified), the INHIBITION is given as 34.95%. Next, `CCN(CC)c1nc(C)cc(C(=O)Nc2cccc(C(N)=O)c2)n1`: 25.3%; `Cc1cc(S(=O)(=O)N2CCCc3ccccc32)sc1C(=O)O`: 37.1%; `O=c1c2sccc2nc2n1CCN(Cc1ccccc1C(F)(F)F)CC2`: 92.9%. Next, `CCC1c2ccccc2CCN1CCNS(C)(=O)=O` (stereo unspecified): 18%. In the case of `COc1ncccc1CNC(=O)N1CCC(CNC(C)=O)CC1` it was 0.266%; in that of `Cc1cccc(C2(CNC(=O)CCN3C(=O)CCC3=O)CCCC2)c1`, 36.4%; in that of `CC(C)Cc1cc(NC(=O)c2n[nH]c3ccccc23)n(C)n1`, 56.6%.

Regarding `CC(C(=O)NCC(C)(C)c1ccc(Br)cc1)n1cncn1` (stereo unspecified), the INHIBITION was 23.1%. In the case of `COc1ccc(CC(=O)N2CCN(C)c3ncccc3C2)cc1` it was 8.44%; in that of `O=C(c1ccccn1)N1C[C@H]2CC[C@@H](C1)N(C(=O)CCc1ccsc1)C2`, -16.5%; in that of `CCc1cc(N2CCC(NCCSc3nnnn3C)CC2)nc(C)n1`, 61.8%. In the case of `Nc1cc(CCC2CN(Cc3cccc(C(=O)O)c3)CCO2)ccn1` (stereo unspecified) it was 45.6%. On to `O=C(COCC1CCCO1)N(Cc1cccnc1)c1ccc(F)cc1` (stereo unspecified), for which the INHIBITION is reported as 53.3%. `CCc1ocnc1C(=O)N1CCN(c2ccc3ccccc3c2)CC1`: the INHIBITION is 26.5%. In the case of `Cc1ccc(OCC2CCCN(C(=O)Cn3ccccc3=O)C2)cc1` (stereo unspecified), the INHIBITION is 18.5%.

Take `O=C(C1CCOCC1)N1CCc2ncc(CN3CCOCC3)n2CC1`: the INHIBITION stood at -3.88%. As for `COCC(=O)N1C[C@@H](OCc2ccncc2)[C@@H]2OCCC[C@@H]21`, the INHIBITION is listed as 35.8%. Regarding `Cc1ccc(CNCc2nnc3n2CC(C(F)(F)F)CC3)o1` (stereo unspecified), the INHIBITION came to 65.9%. Regarding `CCNC(=O)CCc1c(C)nc2cc(O)nn2c1C`, the INHIBITION amounted to 55.9%.

Take `NCC1[C@H]2CN(Cc3ccccc3)C[C@@H]12` (stereo partly specified): the INHIBITION was determined as 5.73%. Next, `Cc1nc(C)c(C(=O)N2Cc3ccccc3OCC2CN(C)C)o1` (stereo unspecified): 11.8%; `CCc1n[nH]c(C2CN(C(=O)c3ccc4c(c3)CCCC4)CCO2)n1` (stereo unspecified): -43.6%; `O=C(CNC(=O)N1CCc2c([nH]c3ccc(Cl)cc23)C1)NCCCO`: 4.25%. Next, `COc1ccnc(N2CCC(=O)N(CC3CC3)C(C(C)C)C2)n1` (stereo unspecified): 50.3%; `CN(C)CCn1c2c(ccc1=O)CC(NC(=O)c1ccsc1)CC2` (stereo unspecified): 37.5%; `O=C(NCc1ccccc1Cn1cncn1)C1CCC1`: 11.4%. In the case of `CC(C)N(CCC#N)C(=O)c1cnc(-c2ccc3c(c2)OCO3)s1` it was -73.9%; in that of `COc1ccc2c(c1)CC(NCc1cccc(OCC(N)=O)c1)CC2` (stereo unspecified), 43.4%. Take `Cc1cc(C(=O)N2CCOCC2c2nc(C)c[nH]2)nc(O)n1` (stereo unspecified): the INHIBITION is 27.75%. Take `C[C@@H]1C[C@H]2CN(S(=O)(=O)c3ccc(F)cc3)C[C@H]2O1`: the INHIBITION worked out at 24.8%. In the case of `Cc1cccc2cc(CO)c(N3Cc4cnc(C(C)(C)C)nc4C3)nc12` it was 91.2%. Next, `COc1cc(N2C[C@@H]3COC[C@]3(COc3cccnc3)C2)ncn1`: 42.1%; `O=C([C@H]1CCCO1)N1CCN(CCn2cccn2)c2ncccc2C1`: 30.3%; `Cc1ncc2c(n1)C1(CCN(C(=O)C3CC3)CC1)OCC2`: 7.15%. For the compound `COCCCNC(=O)CN(C)C(C)c1nc(C(C)C)no1` (stereo unspecified), the INHIBITION turned out to be 59.3%. In the case of `Cc1nn(C)c(C)c1S(=O)(=O)N1CC[C@@H]2O[C@@H](C)C[C@H]2C1` it was 7.5%. Take `Cc1cc2nc(C(C)C)cc(N(C)CC3CCN(C(C)C)C3)n2n1` (stereo unspecified): the INHIBITION stood at 27.6%. Next, `COc1ccccc1N1CCN(C(=O)CSC(C)C)C(C)C1` (stereo unspecified): 17.6%; `CNc1snc(C)c1C(=O)NC(C)CC(=O)c1cccs1` (stereo unspecified): 44.6%.

Regarding `CCNC(=O)CNC(=O)Nc1c(F)cc(F)cc1-c1ccccc1`, the INHIBITION turned out to be 7.77%. For `Cc1nccn1CCN(C)C(=O)c1cn(CC2CCCCC2)nn1`, the INHIBITION is 41.8%. In the case of `CCC(C)C(=O)NCc1c(C)nn(C)c1N1CCCN(C)CC1` (stereo unspecified) it was -1.32%; in that of `O=C(c1cscn1)N1CCC2(CCN(Cc3cccs3)CC2)C1`, -5.12%; in that of `Cc1cc(N(C)CC2COc3ccccc3O2)nc(C)n1` (stereo unspecified), 83.5%. For `Cc1ccc(CN2CCn3c(CN(C)C(C)C)cnc3C2)s1`, the INHIBITION was found to be 7.53%. As to `CCOc1cccc2c1OCC(=O)N(c1ccc(N(C)C)cc1)C2`, the INHIBITION was determined as 45.5%. Regarding `COc1cccc(CCC2CCCN(C(=O)c3ccccn3)C2)c1` (stereo unspecified), the INHIBITION stood at 43.7%. Next, `COc1ccc(C)c(NC(=O)NCc2ncnn2C)c1`: 51.1%; `Cc1ccnn1CC(=O)N(C)Cc1cnn(-c2ccccc2)c1`: 50.8%.

As for `Cc1cc(C)c(CNC(=O)C2COc3ccccc3C2)c(=O)[nH]1` (stereo unspecified), the INHIBITION is reported as 32.9%. In the case of `O=C(N1CCC2(CC1)[C@H](O)C[C@@H]2O)C1(c2ccccc2F)CC1`, the INHIBITION turned out to be 25.9%.

For the compound `COCc1noc(-c2ccc(N(C)Cc3c(C)n[nH]c3C)nc2)n1`, the INHIBITION is recorded as 56.9%.
